According to PubChem BioAssay (Tox21):
Some compounds were tested as several samples or in several runs, with calls that do not always agree. Activity calls are given as the source filed them. Where a call stands in place of a potency, no number is given. Calls come from the whole dose curve; as a rule, active = well fitted activation curve with a large enough effect in the repeat runs; inconclusive = weak or mixed curves; inactive = flat fitted curve, though single readings scatter.
Potency is the fitted concentration of half-maximal effect.

Experiment: Caspase-3/7 induction in CHO-K1 cells by small molecules, qHTS assay (AID 1346980); note: nearly all actives have a fitted effect of over 15% in size
Settings: CHO-K1 caspase-3/7 induction, Caspase-Glo luminescence, 17 h; series mostly up to 92.4 µM; caspase-3/7 activation: at the top concentration
From the text: National Center for Advancing Translational Sciences [NCATS]
NIH Chemical Genomics Center [NCGC]
U.S. Environmental Protection Agency [EPA]
National Institutes of Environmental Health Sciences [NIEHS]
National Toxicology Program [NTP]
Apoptosis is a process of programmed cell death and plays a central role in the development of multicellular organisms. It is a highly regulated process and induces cell death by activating caspases, which are the members of cysteine aspartic acid-specific protease (caspase) family. Caspases involved in apoptosis are classified by their mechanism of action as initiator caspases (caspase-2, -8, -9 and -10) and executioner caspases (caspase-3, -6, and -7). Inhibition of apoptosis results in number of cancers, autoimmune diseases, inflammatory diseases and viral infection. To identify small molecule compounds that induce apoptosis, a homogeneous, luminescent Caspase-Glo 3/7 assay was used. Wild type CHO-K1 cells were used to screen Tox21 libraries for identifying caspase-3/7 activity inducers.
CHO-K1 cells were dispensed at 1,500 per well in 5uL of culture medium into white solid bottom 1536-well plates (Corning Life Sciences, Corning, NY) using a Multidrop Combi (Thermo Scientific, Waltham, MA) dispenser. The assay plates were incubated at 37 C and 5% CO2 for 5hr, and then 23nL of compounds dissolved in DMSO and positive control were transferred using a Pintool station (Wako, San Diego, CA). The assay plates were incubated at 37C and 5% CO2 for 17hr. For caspase-3/7 activity read, 4uL of Caspase-Glo 3/7 reagent (Promega Corporation, Madison, WI) was added to each well of the assay plates using Flying Reagent Dispenser (FRD, Aurora Discovery, San Diego, CA) and incubated the assay plates at room temperature for 30min. The luminescence signal was quantified using a ViewLux plate reader (Perkin Elmer, Shelton, CT).
For O=C(/C=C/c1ccccc1)OCc1ccccc1, the Potency was “inactive”.
For CN(C)C(=N)N=C(N)N, the Potency was “inactive”.
For Nc1ncn([C@@H]2O[C@H](CO)[C@@H](O)[C@H]2O)c(=O)n1, the Potency was “inactive”.
For CC(CCC(=O)O)(c1ccc(O)cc1)c1ccc(O)cc1, the Potency was “inactive”.
In the case of C=C(C)C(=O)OCCOC(=O)C(=C)C, the Potency was “inactive”.
For c1ccc2c(c1)Oc1ccccc1S2, the Potency was “inactive”.
With CCC(C)OC(=O)c1ccc(O)cc1 (stereo not given) the Potency was “inactive”.
For Cc1ccc(C(=O)c2cc(O)c(O)c([N+](=O)[O-])c2)cc1, the Potency was “inactive”.
In the case of COC(=O)C1=C(C)NC(C)=C(C(=O)OCCN(C)Cc2ccccc2)C1c1cccc([N+](=O)[O-])c1 (stereo not given), the “caspase-3/7 activation” value was 0.688% [at 42.5 µM] (inactive).
With O=C1OC2(c3cc(Br)c(O)c(Br)c3Oc3c2cc(Br)c(O)c3Br)c2c(Cl)c(Cl)c(Cl)c(Cl)c21 the Potency was “inactive”.
With COC(=O)Nc1nc2ccc(S(=O)c3ccccc3)cc2[nH]1 (stereo not given) the Potency was “inactive”.
For O=C1c2cccc(O)c2C(=O)c2c(O)cccc21, the Potency was “inactive”.
With Cc1c(OCC(F)(F)F)ccnc1CS(=O)c1nc2ccccc2[nH]1 (stereo not given) the Potency was “inactive”.
In the case of c1ccc2cc(Nc3ccc(Nc4ccc5ccccc5c4)cc3)ccc2c1, the Potency was “inactive”.
With O=C(c1ccccc1)c1ccc(O)cc1O the Potency was “inactive”.
In the case of CCCCCCCCCC(=O)OC, the Potency was “inactive”.
With CC(C)OB(OC(C)C)OC(C)C the Potency was “inactive”.
For O=C(c1ccc(OCCN2CCCCC2)cc1)c1c(-c2ccc(O)cc2)sc2cc(O)ccc12, the Potency was “inactive”.
In the case of Nc1ccc(S(=O)(=O)Nc2cnc3ccccc3n2)cc1, the Potency was “inactive”.
With CC(=O)CC/C=C(\C)CCC=C(C)C the Potency was “inactive”.
In the case of Brc1cc(Oc2cc(Br)c(Br)c(Br)c2Br)c(Br)c(Br)c1Br, the Potency was “inactive”.
In the case of O=CCCCC=O, the Potency was “inactive”.
With Cn1cnc([N+](=O)[O-])c1Sc1ncnc2nc[nH]c12 the Potency was “inactive”.
For Cc1ncc[nH]1, the Potency was “inactive”.
For C/C=C/C(=O)O, the Potency was “inactive”.
For O=[N+]([O-])c1ccc2c(c1)Cc1ccccc1-2, the “caspase-3/7 activation” value was 3.38% (inactive).
With CC(=O)c1ccccn1 the Potency was “inactive”.
For COC(=O)CCC(=O)OC, the Potency was “inactive”.
For O=C=Nc1ccc(Cc2ccc(N=C=O)cc2)cc1, the Potency was “inactive”.
For NNc1ccc(C(=O)O)cc1, the Potency was “inactive”.
With C#C[C@]1(O)CC[C@H]2[C@@H]3CCC4=Cc5oncc5C[C@]4(C)[C@H]3CC[C@@]21C the Potency was “inactive”.
For O=S(=O)(O)c1ccc(O)cc1, the Potency was “inactive”.
With Cc1ccc(C)c(O)c1C the Potency was “inactive”.
In the case of Nc1ncnc2nc[nH]c12, the Potency was “inactive”.
With C#C[C@]1(O)CC[C@H]2[C@@H]3CCc4cc(OC)ccc4[C@H]3CC[C@@]21C the Potency was “inactive”.
In the case of CCCCC(CC)COC(=O)c1ccc(N(C)C)cc1 (stereo not given), the Potency was “inactive”.
In the case of OC(CCl)CCl, the Potency was “inactive”.
With C=CC(C)(CCC=C(C)C)OC(C)=O (stereo not given) the Potency was “inactive”.
For CCOCCOCCO, the Potency was “inactive”.
In the case of CC(C)CC(C)(O)C#CC(C)(O)CC(C)C (stereo not given), the Potency was 42.4 µM (active) and inactive.
